Results filed as inconclusive are left out. Active and inactive are the calls of the source. Calls come from the whole dose curve; as a rule, active = well fitted cell-killing curve with a large enough effect in the repeat runs; inconclusive = weak or mixed curves, or effect the other way; inactive = flat fitted curve, though single readings scatter.

This experiment in a line: qHTS assay to identify small molecule antagonists of the retinoid acid receptor (RAR) signaling pathway - cell viability counter screen (AID 1159551). Note: nearly all actives have a fitted effect of over 35% in size. As to conditions: C3RL4 cells viability, ATP luminescence (CellTiter-Glo), 6 h; series mostly up to 92.4 µM. The text has this: U.S. Tox21 Program National Center for Advancing Translational Sciences [NCATS] NIH Chemical Genomics Center [NCGC] U.S. Environmental Protection Agency [EPA] National Institutes of Environmental Health Sciences [NIEHS] National Toxicology Program [NTP] U.S. Food and Drug Administration [FDA] Tox21 Assay Overview: All-trans Retinoic acid (atRA) is the potent natural metabolite of retinol and plays an important role in normal embryonic development and maintenance of cellular phenotype in adult animals. atRA is the activating ligand for the retinoic acid receptors (RARs) which form heterodimers with retinoid X receptors (RXRs) on the retinoic acid response element (RARE). Through activation of the RAR/RXRs nuclear receptors, atRA regulates the transcription of a large number of protein-coding genes and regulatory RNAs. Intracellular levels of atRA are controlled by the retinol signaling pathway (RSP) that regulates the biosynthesis and catabolism of atRA to maintain physiological levels. Chemicals that interfere with the RSP can cause abnormal intracellular levels of atRA and therefore are potential developmental toxicants. To assess compounds for the potential adverse effect on embryonic development through interfering with retinol signaling, a cell-based RARE luciferase reporter gene assay was used. C3RL4 cell line (OARSA/CFSAN/FDA, Laurel, MD) was used to screen Tox21 10K compound library for identifying inhibitors of the RSP. Also cytotoxicity was assessed by determining the viability of cells based on the quantitation of ATP.
Tox21 Assay Protocol Summary: C3RL4 cells were seeded at 1,000/well in 4 uL of assay medium into white solid 1,536-well tissue culture plates (Greiner Bio-One North America Inc. Monroe, NC) using a Multidrop Combi (Thermo Scientific, Waltham, MA) dispenser. After incubation at 37 C and 5% CO2 for an overnight, 23 nL of compounds dissolved in DMSO, positive control or DMSO only were transferred by a Pintool station (Kalypsys, San Diego, CA). One ul of 1 uM (final concentration) of Retinol was added right after the compound addition by using a Flying Reagent Dispenser (FRD) (Aurora Discovery, San Diego, CA). After 6 hr incubation at 37 C and 5% CO2, 5 uL of CellTiter-Glo reagent (Promega Corporation, Madison, WI) was added to each assay plate using an FRD. Luminescence was quantified on a ViewLux plate reader (PerkinElmer, Waltham, MA) after 30 min incubation at room temperature.
A general note: qHTS replaces the single test concentration by a dilution series.
As for `CC(=O)c1ccc(O)cc1`, the outcome was inactive.
As for `O=C(OCC1CCC2OC2C1)C1CCC2OC2C1` (stereo not given), the entry is “inactive”; as for `CC(=O)CC(C)(C)O`, “inactive”.
As for `CCOC(=O)c1ccc(N)cc1`, the entry is “inactive”; as for `CC1(C)S[C@@H]2[C@H](NC(=O)COc3ccccc3)C(=O)N2[C@H]1C(=O)O`, “inactive”.
As for `O=C(O)c1ccc(S(=O)(=O)N(Cl)Cl)cc1`, the entry is “inactive”; as for `C[C@]12CCC(=O)C=C1CC[C@@H]1[C@@H]2[C@@H](O)C[C@@]2(C)[C@H]1CC[C@]2(O)C(=O)CO`, “inactive”.
`NCCN1CCNCC1`: the molecule was called inactive.
As for `NCCNCCN`, the entry is “inactive”; as for `O=C1CCCC1`, “inactive”.
As for `CN(C)CCOC(=O)COc1ccc(Cl)cc1`, the entry is “inactive”.
For `c1ccc2c(c1)Cc1ccccc1-2`, the molecule was classed as inactive.
Take `CC(=O)OCc1ccccc1`: the molecule was classed as inactive.
As for `CCOCC(=O)O`, the molecule was called inactive.
Turning to `O=C(O)c1ccccc1C(=O)O`, the molecule was classed as inactive.
As for `CC(C)=CCl`, the outcome was inactive.
For the molecule `CCOCCOCCOCCO`, the outcome was inactive.
As for `CC(C)(C#N)c1cc(Cn2cncn2)cc(C(C)(C)C#N)c1`, the entry is “inactive”.
As for `C=CCc1ccc(OC)c(OC)c1`, the entry is “inactive”; as for `Brc1ccc(Br)c(Br)c1`, “inactive”; as for `CCCCCCCCCCCCCCCC(=O)OC(C)C`, “inactive”.
As for `COC(=O)c1cccnc1`, the entry is “inactive”.
Turning to `COC(=O)CCCC(=O)OC`, the result was inactive.
As for `C=CC[N+](C)(C)CC=C`, the entry is “inactive”.
As for `CC(=O)CCC=C(C)C`, the entry is “inactive”; as for `O=c1[nH]cnc2[nH]ncc12`, “inactive”.
As for `COc1ccc(CCC(C)=O)cc1`, the entry is “inactive”; as for `Nc1nc(N)nc(-c2ccccc2)n1`, “inactive”.
As for `OCc1ccccc1`, the outcome was inactive.
For `COc1cc(OC)c(C(=O)CCCN2CCCC2)c(OC)c1`, the molecule was called inactive.
As for `CCO[Si](CCCN)(OCC)OCC`, the entry is “inactive”; as for `CN1C(=O)CC[C@H]1c1cccnc1`, “inactive”; as for `CCNc1ccccc1`, “inactive”.
As for `CCc1ccccc1CC`, the entry is “inactive”; as for `CC(C)(C)c1cc(Cc2cc(C(C)(C)C)c(O)c(C(C)(C)C)c2)cc(C(C)(C)C)c1O`, “inactive”; as for `CCNc1cccc(C)c1`, “inactive”.
As for `CCCCOC(=O)c1ccc(N)cc1`, the entry is “inactive”; as for `CC1(C)NC(=O)NC1=O`, “inactive”; as for `COc1ccc([N+](=O)[O-])cc1N`, “inactive”.
Consider `CCCCCCCCCCN`, for which the outcome was inactive.

For the origin of these results see PubChem BioAssay (Tox21).
